This passage reports binding signal results from article PMC7862700, “An all-to-all approach to the identification of sequence-specific readers for epigenetic DNA modifications on cytosine”.

Common to all, as to test: DAPPL (digital affinity profiling via proximity ligation, sequencing); 10 mM Tris-HCl pH 7.5, 50 mM NaCl, 1 mM DTT, 4% glycerol, room temperature, 30 min; GST-TFs on glutathione beads, 16-mer random dsDNA library, 0.1% formaldehyde crosslink after washing; high values mean tight binding
One assay addresses T1, FLI1 (Homo sapiens, UniProt Q01543 1-452).
T1 sequence: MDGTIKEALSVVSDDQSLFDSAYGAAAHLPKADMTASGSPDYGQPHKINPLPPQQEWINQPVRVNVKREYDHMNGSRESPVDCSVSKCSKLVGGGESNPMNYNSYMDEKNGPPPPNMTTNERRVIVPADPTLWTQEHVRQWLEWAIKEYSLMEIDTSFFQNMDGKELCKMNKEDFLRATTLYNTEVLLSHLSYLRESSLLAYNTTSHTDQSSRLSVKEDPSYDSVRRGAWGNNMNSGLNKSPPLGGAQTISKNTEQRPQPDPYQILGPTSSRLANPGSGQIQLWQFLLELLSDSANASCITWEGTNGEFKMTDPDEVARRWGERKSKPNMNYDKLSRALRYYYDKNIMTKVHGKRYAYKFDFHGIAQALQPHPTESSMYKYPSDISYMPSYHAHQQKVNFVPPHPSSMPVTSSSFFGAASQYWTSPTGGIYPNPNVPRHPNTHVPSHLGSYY
As to conditions: protein: recombinant; tags: N-terminal GST; dsDNA, one strand shown. In short, it runs like this: (§1)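 The binding signal reported is, for every hexamer, its read frequency for a factor over its read frequency for the tag-only sample. Reads came from pools of yeast-expressed, GST-fused human transcription factors on glutathione beads, barcoded with DNA and mixed with that sample, which were incubated with 200 nmole of a random double-stranded 16-mer DNA library in Tris/NaCl/DTT/glycerol buffer at room temperature for 30 min. After washing, the pools were crosslinked with 0.1% formaldehyde, proximity-ligated with BsaI/T4 ligase for 1 h at 37 °C, PCR-amplified and sequenced on an Illumina NextSeq500.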

The target in another assay is T2, ELK1 (Homo sapiens, UniProt P19419 1-428).
T2 sequence: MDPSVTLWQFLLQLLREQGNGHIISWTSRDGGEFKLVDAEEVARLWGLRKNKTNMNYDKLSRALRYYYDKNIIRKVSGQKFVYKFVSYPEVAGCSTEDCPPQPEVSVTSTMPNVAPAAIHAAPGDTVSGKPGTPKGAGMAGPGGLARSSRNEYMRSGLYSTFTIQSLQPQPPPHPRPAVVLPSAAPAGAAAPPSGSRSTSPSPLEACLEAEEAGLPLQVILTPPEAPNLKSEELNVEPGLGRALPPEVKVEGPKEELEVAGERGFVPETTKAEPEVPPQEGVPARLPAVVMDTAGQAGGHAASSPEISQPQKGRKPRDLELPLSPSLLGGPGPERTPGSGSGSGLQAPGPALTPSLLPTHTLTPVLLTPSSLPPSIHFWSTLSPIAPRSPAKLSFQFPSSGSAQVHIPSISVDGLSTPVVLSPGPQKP
As to conditions: protein: recombinant; tags: N-terminal GST; dsDNA, one strand shown. A digest of the protocol:
as §1

In the next assay the target is T3, GABPA (Homo sapiens, UniProt Q06546 1-454).
T3 sequence: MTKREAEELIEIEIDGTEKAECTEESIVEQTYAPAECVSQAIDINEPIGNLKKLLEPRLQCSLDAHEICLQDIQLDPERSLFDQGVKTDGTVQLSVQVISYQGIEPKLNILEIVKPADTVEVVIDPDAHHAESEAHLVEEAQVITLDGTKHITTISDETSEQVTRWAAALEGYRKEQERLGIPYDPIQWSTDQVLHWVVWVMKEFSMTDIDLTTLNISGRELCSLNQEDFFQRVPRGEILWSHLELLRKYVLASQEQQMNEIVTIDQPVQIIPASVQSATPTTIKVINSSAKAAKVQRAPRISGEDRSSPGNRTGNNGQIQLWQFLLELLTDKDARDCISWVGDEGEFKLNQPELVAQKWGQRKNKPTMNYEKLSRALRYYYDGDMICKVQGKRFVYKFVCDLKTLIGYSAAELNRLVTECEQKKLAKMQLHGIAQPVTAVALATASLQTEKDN
As to conditions: protein: recombinant; tags: N-terminal GST; dsDNA, one strand shown. In short, it runs like this: as §1

Another assay has as its target T4, ERG (Homo sapiens, UniProt P11308 1-479).
T4 sequence: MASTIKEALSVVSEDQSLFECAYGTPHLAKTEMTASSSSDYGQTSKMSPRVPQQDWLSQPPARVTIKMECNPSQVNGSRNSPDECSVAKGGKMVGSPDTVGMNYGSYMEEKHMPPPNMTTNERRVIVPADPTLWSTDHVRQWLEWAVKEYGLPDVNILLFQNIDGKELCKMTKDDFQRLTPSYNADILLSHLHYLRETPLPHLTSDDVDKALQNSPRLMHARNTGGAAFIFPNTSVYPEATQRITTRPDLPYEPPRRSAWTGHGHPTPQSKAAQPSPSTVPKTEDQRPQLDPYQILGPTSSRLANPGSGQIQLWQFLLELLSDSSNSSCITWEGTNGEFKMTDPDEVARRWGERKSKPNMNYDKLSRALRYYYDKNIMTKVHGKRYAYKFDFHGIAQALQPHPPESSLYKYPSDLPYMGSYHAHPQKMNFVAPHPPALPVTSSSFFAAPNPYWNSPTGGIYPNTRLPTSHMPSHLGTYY
To be noted: protein: recombinant; tags: N-terminal GST; dsDNA, one strand shown. In short, it runs like this: as §1

The target in another assay is ELF1 (Homo sapiens, UniProt P32519 1-619). To be noted: protein: recombinant; tags: N-terminal GST; dsDNA, one strand shown. A digest of the protocol:
as §1

A further assay deals with T5, EHF (Homo sapiens, UniProt Q9NZC4 1-300).
T5 sequence: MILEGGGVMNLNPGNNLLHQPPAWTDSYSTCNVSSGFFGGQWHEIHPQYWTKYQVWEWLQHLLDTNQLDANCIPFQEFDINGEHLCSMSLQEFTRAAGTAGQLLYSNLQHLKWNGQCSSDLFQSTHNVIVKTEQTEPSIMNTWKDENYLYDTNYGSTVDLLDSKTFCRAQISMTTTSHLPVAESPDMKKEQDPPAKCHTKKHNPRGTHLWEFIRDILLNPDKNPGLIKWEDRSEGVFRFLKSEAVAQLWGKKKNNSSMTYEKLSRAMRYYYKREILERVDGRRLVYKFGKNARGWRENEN
To be noted: protein: recombinant; tags: N-terminal GST; dsDNA, one strand shown. In short, it runs like this: as §1

The target in a further assay is SPI1 (Homo sapiens, UniProt P17947 1-270). To be noted: protein: recombinant; tags: N-terminal GST; dsDNA, one strand shown. A digest of the protocol: as §1
The next assay has as its target SPIB (Homo sapiens, UniProt Q01892 1-262). To be noted: protein: recombinant; tags: N-terminal GST; dsDNA, one strand shown. In short, it runs like this:
as §1

Another assay has as its target T6, ELK3 (Homo sapiens, UniProt P41970 1-407).
T6 sequence: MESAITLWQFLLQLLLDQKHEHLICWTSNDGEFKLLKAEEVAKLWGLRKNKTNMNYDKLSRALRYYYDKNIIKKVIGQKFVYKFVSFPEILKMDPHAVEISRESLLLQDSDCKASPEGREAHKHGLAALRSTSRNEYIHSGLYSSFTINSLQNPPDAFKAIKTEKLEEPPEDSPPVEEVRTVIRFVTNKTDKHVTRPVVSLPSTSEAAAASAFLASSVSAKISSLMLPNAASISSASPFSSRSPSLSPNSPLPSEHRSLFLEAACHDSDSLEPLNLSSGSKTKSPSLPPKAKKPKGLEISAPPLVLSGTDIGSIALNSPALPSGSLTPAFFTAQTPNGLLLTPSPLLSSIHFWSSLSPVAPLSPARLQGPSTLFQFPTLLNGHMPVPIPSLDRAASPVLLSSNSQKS
As to conditions: protein: recombinant; tags: N-terminal GST; dsDNA, one strand shown. In short, it runs like this: as §1

Another assay concerns the target T7, FEV (Homo sapiens, UniProt Q99581 1-238).
T7 sequence: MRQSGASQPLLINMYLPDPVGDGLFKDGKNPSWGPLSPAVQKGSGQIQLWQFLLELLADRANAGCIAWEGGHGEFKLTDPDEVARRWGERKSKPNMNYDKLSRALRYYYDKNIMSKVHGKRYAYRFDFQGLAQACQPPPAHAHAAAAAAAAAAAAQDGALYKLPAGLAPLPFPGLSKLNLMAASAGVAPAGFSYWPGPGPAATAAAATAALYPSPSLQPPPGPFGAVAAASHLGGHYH
As to conditions: protein: recombinant; tags: N-terminal GST; dsDNA, one strand shown. In short, it runs like this:
as §1

The next assay addresses ETV5 (Homo sapiens, UniProt P41161 1-510). As to conditions: protein: recombinant; tags: N-terminal GST; dsDNA, one strand shown. In short, it runs like this: as §1
A further assay deals with HSF1 (Homo sapiens, UniProt Q00613 1-529). As to conditions: protein: recombinant; tags: N-terminal GST; chain copies: 3; dsDNA, one strand shown. In short, it runs like this:
as §1

For a further assay, the target named is T8, SPIC (Homo sapiens, UniProt Q8N5J4 1-248).
T8 sequence: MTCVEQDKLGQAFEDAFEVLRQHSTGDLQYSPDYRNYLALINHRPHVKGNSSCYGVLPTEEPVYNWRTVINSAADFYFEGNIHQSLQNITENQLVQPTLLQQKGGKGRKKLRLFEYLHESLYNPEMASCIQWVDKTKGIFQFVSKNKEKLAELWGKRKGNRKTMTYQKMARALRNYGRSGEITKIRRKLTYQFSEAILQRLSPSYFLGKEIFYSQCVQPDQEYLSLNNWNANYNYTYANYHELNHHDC
To be noted: protein: recombinant; tags: N-terminal GST; dsDNA, one strand shown. A digest of the protocol: as §1

Another assay concerns the target ELF4 (Homo sapiens, UniProt Q99607 1-663). As to conditions: protein: recombinant; tags: N-terminal GST; dsDNA, one strand shown. In short, it runs like this:
as §1

In a further assay the target is T9, ELK4 (Homo sapiens, UniProt P28324-2 1-405).
T9 sequence: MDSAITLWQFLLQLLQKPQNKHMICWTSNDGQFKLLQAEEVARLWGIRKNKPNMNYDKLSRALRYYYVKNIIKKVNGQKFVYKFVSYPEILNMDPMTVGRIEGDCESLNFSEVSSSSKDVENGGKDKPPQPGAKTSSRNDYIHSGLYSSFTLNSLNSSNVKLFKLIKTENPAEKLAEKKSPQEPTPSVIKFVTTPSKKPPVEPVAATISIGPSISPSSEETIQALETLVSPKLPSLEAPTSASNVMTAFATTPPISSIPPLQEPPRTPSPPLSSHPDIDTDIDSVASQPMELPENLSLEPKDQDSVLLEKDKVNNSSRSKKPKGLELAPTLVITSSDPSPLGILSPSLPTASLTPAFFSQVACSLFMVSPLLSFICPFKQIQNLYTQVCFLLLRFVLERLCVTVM
As to conditions: protein: recombinant; tags: N-terminal GST; dsDNA, one strand shown. In short, it runs like this:
as §1

A further assay has as its target T10, ETV2 (Homo sapiens, UniProt O00321 1-342).
T10 sequence: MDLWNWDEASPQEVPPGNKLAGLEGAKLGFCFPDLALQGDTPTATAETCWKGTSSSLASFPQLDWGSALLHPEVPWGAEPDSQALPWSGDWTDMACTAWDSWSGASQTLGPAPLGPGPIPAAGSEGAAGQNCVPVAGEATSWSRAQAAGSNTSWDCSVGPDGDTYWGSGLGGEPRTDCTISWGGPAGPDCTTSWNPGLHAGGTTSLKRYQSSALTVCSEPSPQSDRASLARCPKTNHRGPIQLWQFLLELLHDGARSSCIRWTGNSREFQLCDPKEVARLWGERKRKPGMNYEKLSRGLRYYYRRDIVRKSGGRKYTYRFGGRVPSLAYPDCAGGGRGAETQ
To be noted: protein: recombinant; tags: N-terminal GST; dsDNA, one strand shown. A digest of the protocol:
as §1

The target of a further assay is T11, ELF3 (Homo sapiens, UniProt P78545 1-371).
T11 sequence: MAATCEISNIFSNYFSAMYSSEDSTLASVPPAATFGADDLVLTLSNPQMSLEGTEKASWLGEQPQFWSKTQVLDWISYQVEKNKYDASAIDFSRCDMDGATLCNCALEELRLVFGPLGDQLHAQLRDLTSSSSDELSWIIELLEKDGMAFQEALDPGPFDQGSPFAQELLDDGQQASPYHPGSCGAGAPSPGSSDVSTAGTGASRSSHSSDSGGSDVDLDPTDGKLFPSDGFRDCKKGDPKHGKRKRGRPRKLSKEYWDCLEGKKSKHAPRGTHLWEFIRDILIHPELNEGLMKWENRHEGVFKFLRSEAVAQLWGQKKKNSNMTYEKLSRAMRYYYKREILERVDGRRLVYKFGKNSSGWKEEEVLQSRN
As to conditions: protein: recombinant; tags: N-terminal GST; dsDNA, one strand shown. In short, it runs like this: as §1

Another assay deals with CRX (Homo sapiens, UniProt O43186 1-299). To be noted: protein: recombinant; tags: N-terminal GST; dsDNA, one strand shown. A digest of the protocol:
as §1

A further assay has as its target ETV1 (Homo sapiens, UniProt P50549 1-477). As to conditions: protein: recombinant; tags: N-terminal GST; dsDNA, one strand shown. In short, it runs like this: as §1

Chain of ELF1 (P32519 whole entry): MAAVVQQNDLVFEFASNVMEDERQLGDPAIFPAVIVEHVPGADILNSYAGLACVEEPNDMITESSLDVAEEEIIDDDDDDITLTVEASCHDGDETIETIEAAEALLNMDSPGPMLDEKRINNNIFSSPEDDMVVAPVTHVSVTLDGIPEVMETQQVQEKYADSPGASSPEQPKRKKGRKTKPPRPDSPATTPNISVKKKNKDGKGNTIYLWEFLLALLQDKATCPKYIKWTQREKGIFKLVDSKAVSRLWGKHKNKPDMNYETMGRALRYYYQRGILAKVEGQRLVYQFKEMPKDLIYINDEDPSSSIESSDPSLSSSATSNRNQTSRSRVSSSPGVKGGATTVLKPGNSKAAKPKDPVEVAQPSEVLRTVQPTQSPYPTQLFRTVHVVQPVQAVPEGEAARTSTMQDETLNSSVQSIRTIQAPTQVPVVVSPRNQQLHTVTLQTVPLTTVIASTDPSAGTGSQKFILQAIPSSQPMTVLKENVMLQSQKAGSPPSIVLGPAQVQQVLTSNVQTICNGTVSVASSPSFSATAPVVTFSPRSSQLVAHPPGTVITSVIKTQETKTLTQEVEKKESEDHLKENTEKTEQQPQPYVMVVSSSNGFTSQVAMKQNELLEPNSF
Chain of SPIB (Q01892 whole entry): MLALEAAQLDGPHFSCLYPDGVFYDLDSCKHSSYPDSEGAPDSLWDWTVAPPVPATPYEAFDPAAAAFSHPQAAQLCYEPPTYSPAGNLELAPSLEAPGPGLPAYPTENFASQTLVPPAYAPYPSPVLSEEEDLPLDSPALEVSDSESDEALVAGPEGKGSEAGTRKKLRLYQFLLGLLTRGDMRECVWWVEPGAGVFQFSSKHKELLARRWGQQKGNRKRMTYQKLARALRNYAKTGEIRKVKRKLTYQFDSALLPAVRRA
Chain of ETV1 (P50549 whole entry): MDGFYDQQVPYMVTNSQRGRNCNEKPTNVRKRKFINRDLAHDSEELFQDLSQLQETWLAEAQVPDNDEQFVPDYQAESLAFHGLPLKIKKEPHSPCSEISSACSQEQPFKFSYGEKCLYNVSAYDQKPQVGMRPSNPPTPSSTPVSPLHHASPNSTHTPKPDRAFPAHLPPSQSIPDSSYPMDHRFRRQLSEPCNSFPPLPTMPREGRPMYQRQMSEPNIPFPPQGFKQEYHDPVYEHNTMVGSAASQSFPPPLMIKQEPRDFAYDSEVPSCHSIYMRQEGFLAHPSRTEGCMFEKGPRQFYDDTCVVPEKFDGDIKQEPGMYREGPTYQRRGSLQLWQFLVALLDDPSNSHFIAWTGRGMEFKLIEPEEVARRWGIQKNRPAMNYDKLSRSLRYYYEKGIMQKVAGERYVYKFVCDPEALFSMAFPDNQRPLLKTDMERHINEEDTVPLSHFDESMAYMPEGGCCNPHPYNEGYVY
Chain of ETV5 (P41161 whole entry): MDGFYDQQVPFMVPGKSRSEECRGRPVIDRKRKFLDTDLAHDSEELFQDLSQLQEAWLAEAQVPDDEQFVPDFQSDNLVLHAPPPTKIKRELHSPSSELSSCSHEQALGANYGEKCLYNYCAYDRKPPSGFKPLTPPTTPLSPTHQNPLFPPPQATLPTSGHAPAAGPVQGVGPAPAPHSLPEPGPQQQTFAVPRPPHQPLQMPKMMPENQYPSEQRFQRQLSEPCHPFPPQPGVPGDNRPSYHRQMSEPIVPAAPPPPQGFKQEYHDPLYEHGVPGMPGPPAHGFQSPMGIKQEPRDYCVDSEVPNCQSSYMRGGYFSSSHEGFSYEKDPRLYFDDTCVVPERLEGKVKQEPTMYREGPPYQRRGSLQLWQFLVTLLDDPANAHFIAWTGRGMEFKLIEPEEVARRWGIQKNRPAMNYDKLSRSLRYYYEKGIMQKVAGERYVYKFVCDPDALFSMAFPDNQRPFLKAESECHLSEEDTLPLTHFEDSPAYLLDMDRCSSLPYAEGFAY
Chain of ELF4 (Q99607 whole entry): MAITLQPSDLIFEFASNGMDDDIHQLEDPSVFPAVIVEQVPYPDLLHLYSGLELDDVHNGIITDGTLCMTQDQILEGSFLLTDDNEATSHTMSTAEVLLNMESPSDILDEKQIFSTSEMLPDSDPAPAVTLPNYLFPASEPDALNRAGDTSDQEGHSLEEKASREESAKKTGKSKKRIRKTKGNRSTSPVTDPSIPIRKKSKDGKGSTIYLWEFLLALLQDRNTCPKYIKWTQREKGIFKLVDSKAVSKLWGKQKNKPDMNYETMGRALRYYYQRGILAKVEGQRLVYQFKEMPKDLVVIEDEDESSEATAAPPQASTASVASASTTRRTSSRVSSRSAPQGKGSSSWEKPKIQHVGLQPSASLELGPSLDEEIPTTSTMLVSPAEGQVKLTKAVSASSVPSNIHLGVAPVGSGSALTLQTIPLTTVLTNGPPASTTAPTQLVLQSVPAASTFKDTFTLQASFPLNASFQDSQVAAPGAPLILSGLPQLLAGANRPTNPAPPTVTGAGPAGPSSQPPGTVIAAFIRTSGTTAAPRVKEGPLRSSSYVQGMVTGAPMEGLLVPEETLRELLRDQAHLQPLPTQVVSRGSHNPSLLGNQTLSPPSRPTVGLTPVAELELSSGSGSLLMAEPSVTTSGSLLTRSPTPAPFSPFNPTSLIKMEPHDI
Chain of CRX (O43186 whole entry): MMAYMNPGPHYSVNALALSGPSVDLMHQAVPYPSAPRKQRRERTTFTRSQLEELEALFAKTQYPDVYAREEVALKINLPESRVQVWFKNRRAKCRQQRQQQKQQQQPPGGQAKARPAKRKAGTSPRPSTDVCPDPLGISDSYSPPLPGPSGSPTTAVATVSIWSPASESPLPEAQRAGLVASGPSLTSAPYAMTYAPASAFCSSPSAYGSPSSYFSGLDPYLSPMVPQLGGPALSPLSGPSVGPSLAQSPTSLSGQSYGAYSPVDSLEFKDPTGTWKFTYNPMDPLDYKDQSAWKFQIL
Chain of HSF1 (Q00613 whole entry): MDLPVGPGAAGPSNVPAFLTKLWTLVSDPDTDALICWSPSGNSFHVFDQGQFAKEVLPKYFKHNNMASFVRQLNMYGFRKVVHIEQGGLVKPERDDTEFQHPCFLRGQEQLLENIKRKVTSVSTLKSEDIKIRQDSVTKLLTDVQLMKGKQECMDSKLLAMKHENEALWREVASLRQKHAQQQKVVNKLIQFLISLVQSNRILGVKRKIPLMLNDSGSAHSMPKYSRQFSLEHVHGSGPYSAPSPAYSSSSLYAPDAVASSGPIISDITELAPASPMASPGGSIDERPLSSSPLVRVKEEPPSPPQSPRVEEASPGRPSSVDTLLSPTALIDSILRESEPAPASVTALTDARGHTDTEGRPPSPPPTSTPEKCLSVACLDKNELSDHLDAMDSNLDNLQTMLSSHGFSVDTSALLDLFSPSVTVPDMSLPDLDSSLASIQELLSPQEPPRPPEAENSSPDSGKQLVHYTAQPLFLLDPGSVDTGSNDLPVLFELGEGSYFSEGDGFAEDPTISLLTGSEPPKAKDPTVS

Take TTTCCA: the binding signal was 1.37 fold enrichment (6-mer frequency, TF over GST control) with FLI1; 1.31 fold enrichment (6-mer frequency, TF over GST control) in the assay with ELK1; 1.39 fold enrichment (6-mer frequency, TF over GST control) in the assay with GABPA; 1.23 fold enrichment (6-mer frequency, TF over GST control) with ERG; 1.36 fold enrichment (6-mer frequency, TF over GST control) with ELF1; 1.27 fold enrichment (6-mer frequency, TF over GST control) with EHF. The binding signal was 1.37 fold enrichment (6-mer frequency, TF over GST control) with SPI1; 1.39 fold enrichment (6-mer frequency, TF over GST control) with SPIB; 1.31 fold enrichment (6-mer frequency, TF over GST control) in the assay with ELK3; 1.34 fold enrichment (6-mer frequency, TF over GST control) with FEV; 1.28 fold enrichment (6-mer frequency, TF over GST control) with ETV5; 2.18 fold enrichment (6-mer frequency, TF over GST control) in the assay with HSF1. Moreover, the binding signal was 1.18 fold enrichment (6-mer frequency, TF over GST control) with SPIC; 1.39 fold enrichment (6-mer frequency, TF over GST control) with ELF4; 1.39 fold enrichment (6-mer frequency, TF over GST control) with ELK4; 1.22 fold enrichment (6-mer frequency, TF over GST control) with ETV2; 1.19 fold enrichment (6-mer frequency, TF over GST control) with ELF3; 1.61 fold enrichment (6-mer frequency, TF over GST control) in the assay with CRX. Moreover, the binding signal with ETV1 is 1.22 fold enrichment (6-mer frequency, TF over GST control).
